Most compounds without a hit are left out; they make up all but 9.5% or so of the library.
Pf growth 96h = inhibits malaria parasite growth, 96 h; P. falciparum luciferase reporter growth, 96 h; Potency, µM (top dose mostly 28.7 µM), without a hit: at the highest dose activity change, negative = inhibition, usual class: inhibitors; hit rate 6.9% among 320,000; AID 504834; active means well fitted inhibition curve with a large enough effect; inconclusive means small, poorly fitted or top-dose-only effect, or another doubt; inactive means no such curve, though single readings can be large or run the other way; further: on the % scale 0 is the no-effect control and ±100 the full control effect
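P. falciparum expressing integrated firefly luciferase grown in erythrocytes (2% hematocrit, 0.05% parasitemia final) with compounds for 96 hours at 37 C, 5% CO2. Growth inhibition read as loss of luminescence after adding luciferase detection reagent.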
SARS PLpro yeast = blocks SARS-CoV papain-like protease in a yeast assay | S. cerevisiae expressing SARS-CoV PLpro, growth rescue | Potency, µM (top dose mostly 32.9 µM), for the others: at the highest dose activity, positive = growth rescue, hits mostly activators | hit rate 0.19% among 330,000 | AID 485353; further: 0% is about no effect; nearly all actives have a fitted effect of over 55% in size
RE007 growth inh = less growth of the S. pombe RE007 Vpr strain. AID 651644. Potency, µM (top dose mostly 92.2 µM), for inactives: at the top dose activity change, negative = less growth, usual class: inhibitors. S. pombe RE007 Vpr strain, BacTiter-Glo ATP luminescence, 24 h. hit rate 0.21% among 360,000; active means well fitted falling curve with a large enough effect; inconclusive means small, poorly fitted or top-dose-only effect; inactive means no such curve, though single readings can be large or run the other way; further: on the % scale 0 is the no-effect control and ±100 the full control effect; nearly all actives have a fitted effect of over 50% in size
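Fission yeast RE007 carrying one integrated HIV-1 vpr copy, seeded at OD 0.01 in PMG+AL medium with 23 nL pinned compound. Grown 24 h at 30 degrees; viability read by BacTiter-Glo luminescence after 5 min.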
Pf growth 48h = inhibits P. falciparum growth in the first generation, 48 h | P. falciparum luciferase growth in erythrocytes, 48 h | Potency, µM (highest dose often 28.7 µM), for the others: top-dose activity change, negative = inhibition, actives largely listed as inhibitors | hit rate 5.9% among 310,000 | AID 504832; active means well fitted inhibition curve with a large enough effect; inconclusive means small, poorly fitted or top-dose-only effect, or another doubt; inactive means no such curve, though single readings can be large or run the other way; further: on the % scale 0 is the no-effect control and ±100 the full control effect
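Erythrocytes infected with P. falciparum carrying an integrated firefly luciferase reporter (2% hematocrit, 0.1% parasitemia final) were exposed to compounds in RPMI 1640 with 0.5% Albumax at 37 C, 5% CO2. Growth inhibition was scored as reduced luminescence.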
NS1 inh = influenza NS1 inhibition. Potency, µM (titrated, usually from 46.1 µM), inactives show at the top dose activity, positive = more growth. hit rate 0.4% among 270,000; further: actives are rising curves; nearly all actives have a fitted effect of over 50% in size
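In this qHTS, NS1 from influenza A is expressed in budding yeast, where it slows growth. Cells are switched from glucose to 2% galactose medium (pH 6.0, -URA), treated with compound, and growth recovery is read at OD600.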
An asterisk follows results filed as active; ? = inconclusive; nt = no result shown; [ ] = another dose, or the depositor's remark. Unless noted, the call rests on the fitted dose curve. Potency means the concentration at half of the fitted maximal effect.

SMILES | Pf growth 96h | SARS PLpro yeast | RE007 growth inh | Pf growth 48h | NS1 inh
CCNS(=O)(=O)c1ccc(CCC(=O)Nc2cc(Cl)ccc2Oc2ccccc2)cc1 | 8.3µM* | -3% | 13% | ? | ?
COc1cc(CN(C(=O)c2ccco2)C2CCS(=O)(=O)C2)cc(OC)c1OC (stereo not drawn) | 87% | 12% | 2% | 6% | 3%
C#CCNC(=O)C1=C[C@H](c2csc3ccccc23)[C@@H](CCCO)[C@H](OCC)O1 | ? | -1% | 1% | 0% | 1%
COc1cc(/C=C(/C#N)C(=O)NCCCc2ccccc2)ccc1OCC(=O)O | ? | -7% | -4% | 14% | 24%
N#Cc1c[nH]n2c(=O)cc(Cc3ccccc3)nc12 | nt | 4% | -7% | -9% | 2%
COc1ccc(OC)c(CN2C(=O)CSCC2(C)C(=O)Nc2c(C)cccc2C)c1 (stereo not drawn) | nt | nt | -4% | nt | nt
O=C1CSC(=S)N1c1cccc(F)c1 | 10µM* | 3% | -25% | 27% | 14%
COC(=O)C1=C(C)N(Cc2ccccc2)C(=NCCCCO)N[C@H]1CCc1ccccc1 | 3.7µM* | 1% | -11% | ? | -5%
O=C(C1CCC(=O)N(C2CCCC2)C1)N1CCC(Oc2ccccc2Cl)CC1 (stereo not drawn) | 10% | 5% | -2% | -21% | -4%
Cc1ccc(S(=O)(=O)N2CCCCC2)cc1NC(=S)NC(=O)c1ccco1 | 4.1µM* | -1% | 1% | ? | 15%
Cc1ccc(-c2cc(C(=O)Nc3cc(C)ccc3O)no2)cc1 | -25% | ? | ? | 487% | -1%
O=C1C(Cc2ccc(F)cc2)SC(=Nc2ccccc2)N1c1ccccc1 (stereo not drawn) | ? | -24% | 0% | 10µM* | 16%
O=C(c1cccc(C(=O)N2CCN(c3ccccc3)CC2)c1)N1CCN(c2ccccc2)CC1 | nt | 4% | 8% | 13µM* | -1%
Cc1cccc(/C=N/n2c(C)cc(C)c(C#N)c2=O)c1 | ? | 2% | 12% | 5.2µM* | 1%
COc1ccc(CNC(=O)c2ccccc2SCC(=O)N2CCCC2)cc1OC | 0% | 2% | 9% | -1% | nt
CC(=O)Oc1ccc(N(C(C)=O)S(=O)(=O)c2cccs2)c2ccccc12 | nt | -3% | -12% | 4.1µM* | 3%
CC(C)(C)n1nnnc1C(c1cccs1)N1CCCC2(CCCCC2)C1 (stereo not drawn) | ? | -53% | 5% | 5.2µM* | -40%
CCCCN(CC)c1nc(-c2ccncc2)nc2ccccc12 | nt | -48% | 8% | 2.9µM* | -15%
CCOC(=O)C1CCCN(CCC(=O)Nc2cc(C)ccc2C)C1 (stereo not drawn) | 6.6µM* | -1% | -22% | -4% | 3%
O=C(c1ccc(-c2ccc([N+](=O)[O-])cc2)o1)N1CCCC(C(F)(F)F)C1 (stereo not drawn) | 4% | 8% | -23% | 9.3µM* | nt
CNC(=O)CN(c1cc(OCCOC)c(Cl)cc1Cl)S(=O)(=O)c1ccccc1 | ? | 2% | -10% | 283% | nt
CNC(=O)C1CC(=O)N(Cc2ccc3c(c2)OCO3)C(=Nc2ccc(OC)cc2)S1 (stereo not drawn) | ? | 2% | 2% | ? | -23%
CCOc1ccc(CCNC(=O)c2nnc(CS(=O)(=O)c3ccccc3)o2)cc1OCC | -25% | 6% | -13% | -17% | 11%
O=C(Nc1ccn(Cc2ccccc2F)n1)c1ccc(COc2ccccc2Cl)cc1 | nt | -6% | -16% | ? | 8%
COc1cc2nc(=S)n3[nH]c(CCn4nc(C)cc4C)nc3c2cc1OC | -10% | 3% | -1% | 2.9µM* | -3%
CCc1nnc(NC(=O)CSc2nc(-c3ccccc3)cc(-c3ccc(F)cc3)c2C#N)s1 | 100% | 5% | 13% | 28% | 5%
CCCCCCN(C(=O)CCCCCN1C(=O)NC(c2ccc(-c3ccccc3)cc2)C(C(=O)OCc2ccccc2)=C1C)C(C(=O)NCCCC)c1ccc(O)cc1 (stereo not drawn) | 2.1µM* | 10% | nt | ? | 17%
CCN(CC)CCCNC(=O)C1CCN(C(=O)c2oc3cc4sc(N(C)C)nc4cc3c2C)CC1 | 12µM* | -1% | -2% | -17% | -10%
Cc1cc(C(=O)N2CCCC(C(=O)c3ccc(Oc4ccccc4)cc3)C2)n[nH]1 (stereo not drawn) | ? | -41% | -3% | 10µM* | -120%

Screens deposited in PubChem BioAssay by National Center for Advancing Translational Sciences (NCATS).
